Rows were chosen to be rich in hits. Some 1.3% of all compounds tested hit in one or more screens of this group.
C2C12 statin = suppressors of statin myotoxicity in C2C12 myotubes, primary screen, cell-based, single point, plate reader. 330,000 tested, 0.78% active. rescue of ATP level, % at 7.49 µM. C2C12 myotubes + simvastatin, ATP luminescence, 48 h; scaled: DMSO 0, geranylgeraniol control 100;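 active = mean ATP rescue above about 67%, or every replicate alone reaching that limit, limit read from the data, passing the limit was not always enough; inconclusive = no clear call, values can overlap the other calls; inactive = mean under the limit and some replicate under it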;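 note: myotubes were challenged with 10 µM simvastatin during compound exposure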
HIF act = HIF pathway transcriptional activators, primary screen, cell-based, U2OS HRE-luciferase, luminescence; U2OS HRE-luciferase reporter; normalized: DMSO 0%, desferrioxamine 100%; AID 1910, 2009; activation, % at 7.5 µM (by protocol); 300,000 tested, 0.32% active;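 active = mean activation of at least 10% of the iron chelator positive control signal, with at least half of replicates also reaching 10%; inconclusive = mean and replicate majority disagree about reaching 10%; inactive = mean and most replicates under 10%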
AI-2 QS mod = Vibrio harveyi AI-2 quorum sensing modulators, primary screen, JMH597 strain, luminescence/OD600 ratio. Vibrio harveyi JMH597 AI-2 luminescence/OD600 ratio, 9 h; active compounds read low; strain lacks LuxN and CqsS sensors; 0 = neutral-control median. activity change, % at 7.5 µM. 300,000 tested, 0.4% active; in the data active = activity change below about -75%, passing the limit was not always enough; inconclusive = no clear call, values can overlap the other calls;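 note: luminescence divided by OD600 gain over 9 h not by final OD600 alone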
PGC1a acetyl inh = inhibitors of PGC1a acetylation signal, primary screen, cell-based, U2OS, AlphaScreen, inhibitor mode; inhibition, % at 15.6 µM; AlphaScreen anti-acetyl-lysine; with virally co-expressed GCN5 acetyltransferase; 350,000 tested, 0.17% active;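 active = every replicate shows inhibition of at least 40%; inconclusive = mean inhibition at least 40% but some replicate below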;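 note: 0% = neutral control wells and 100% = positive control wells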
Rce1 inhib = yeast Rce1p protease inhibitors, primary screen, biochemical, fluorescence, cell-free homogeneous; CAAX prenyl protease 2 (Saccharomyces cerevisiae (strain ATCC 204508 / S288c)), Q03530; yeast membranes, quenched prenylated peptide cleavage fluorescence; calls only; 290,000 tested, 0.27% active; AID 2563, 2010;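 active = fall in fluorescence gain of 50% or more versus controls, with final raw signal at or below 3038400; inconclusive = same 50% fall but final raw signal above 3038400; inactive = fall in fluorescence gain under 50%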;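 note: plate controls were neutral control wells for no effect and wells lacking membranes for full effect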
Target sequence (Q03530 whole entry, looked up): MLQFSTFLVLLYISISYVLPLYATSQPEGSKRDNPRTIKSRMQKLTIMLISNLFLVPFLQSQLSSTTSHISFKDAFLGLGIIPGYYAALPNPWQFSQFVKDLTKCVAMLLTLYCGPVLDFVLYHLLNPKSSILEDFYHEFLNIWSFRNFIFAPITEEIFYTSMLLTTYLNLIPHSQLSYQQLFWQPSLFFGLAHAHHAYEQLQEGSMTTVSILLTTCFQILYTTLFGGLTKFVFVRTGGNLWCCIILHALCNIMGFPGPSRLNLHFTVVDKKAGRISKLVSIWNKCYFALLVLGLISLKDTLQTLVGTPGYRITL
* = called active by the depositor; i = inactive; ? = inconclusive; . = not tested or not shown; + = active, no number.

SMILES	C2C12 statin	HIF act	AI-2 QS mod	PGC1a acetyl inh	Rce1 inhib
O=C(CO/N=C/c1ccc(Cl)cc1Cl)NNC(=O)c1ccc(Cl)cc1Cl	.	2.8	-88.0*	11.2	i
O=C(c1ccc(Br)cc1)C(CN1CCOCC1)c1ccccc1 (configuration not stated)	5.9	-5.9	47.8	.	i
Cc1ccc(S(=O)(=O)CC(=O)N2CCN(c3ccccc3F)CC2)cc1	-3.5	0.5	16.9	.	+
COc1cccc(C(C(=O)NC(C)(C)C)N(C(=O)CCC(=O)Nc2cc(C)on2)C(C)C)c1OC (configuration not stated)	.	0.0	27.1	.	i
Cn1nnnc1SCCOc1ccc(C#N)cc1	116.5*	0.1	14.6	1.9	i
O=C(CCN1CCCCC1)N[C@H]1CC[C@@H](CCNS(=O)(=O)c2ccccc2)O[C@H]1CO	-1.0	.	.	-5.9	.
O=C(NC(c1ccccc1)c1ccccc1)C1CCCO1 (configuration not stated)	.	130.5*	13.9	.	i
COCCOc1cc(-n2ccnc2SC)c(Cl)cc1Cl	91.6*	-0.4	-3.3	5.0	i
COc1ccc(S(=O)(=O)N(C)C[C@H]2OCCCC[C@H](C)Oc3ccc(NS(=O)(=O)c4ccc(F)cc4)cc3C(=O)N([C@H](C)CO)C[C@H]2C)cc1	-5.6	.	.	1.6	.
C[C@@H]1CCCCO[C@H](CN(C)C(=O)C2CCCCC2)[C@H](C)CN([C@H](C)CO)C(=O)c2cc(NC(=O)CCC(F)(F)F)ccc2O1	.	.	.	2.6	.
Oc1ccc(Cl)cc1C1=NNC(c2cccs2)C1 (configuration not stated)	148.6*	1.7	44.1	-6.2	i
COc1ccc(CSc2nnc(Cc3sc(-c4ccccc4)nc3-c3ccccc3)o2)cc1	96.5*	-31.4	29.1	4.2	i
C[C@@H]1CN([C@@H](C)CO)C(=O)c2cc(C#CC3CCCCC3)cnc2O[C@@H]1CN(C)S(=O)(=O)c1ccccc1	3.1	.	.	-14.0	.
Cc1ccc(S(=O)(=O)n2nc(-c3ccco3)nc2SCc2ccccc2)cc1	108.8*	-47.4	-8.8	5.1	i
CCNC(=O)C[C@H]1CC[C@@H]2[C@@H](COc3ccc(NC(C)=O)cc3C(=O)N2C)O1	23.7	.	.	4.5	.
C[C@@H]1CCCCO[C@H](CN(C)Cc2ccc(C(=O)O)cc2)[C@H](C)CN([C@H](C)CO)C(=O)c2cc(NC(=O)c3ccncc3)ccc2O1	.	.	.	-6.2	.
O=C(CCN1C(=O)/C(=C/c2ccccc2)SC1=S)Nc1ccccn1	93.2*	-0.7	13.2	35.9	i
COc1cccc(CNc2nc3nc(C)cc(C)n3n2)c1	.	1.1	14.4	.	+
CCSCCOC(=O)C1=C(C)NC(=O)NC1c1cc(OC)ccc1OC (configuration not stated)	98.9*	-0.5	3.7	12.5	i
CCCCCc1ccc(-c2ccc(/C=C/C(=O)O)cc2)nc1	.	-4.6	-89.4*	.	i
O=C(c1ccc(CN2CCOCC2)cc1)N1CCN(c2cccc(Cl)c2)CC1	103.3*	0.8	27.5	7.5	i
Cc1c(Cl)c([N+](=O)[O-])nn1CC(=O)N1CCCc2ccccc21	.	0.0	8.3	.	+
O=C(CNc1cccc(F)c1)N1CCc2ccccc2C1	117.9*	2.4	4.8	-1.4	i
CCCSc1nnc(CN2CCOCC2)n1C	111.3*	-0.1	15.4	1.6	i
Cc1nc2c3ccccc3nc(SCC(=O)c3ccc(Cl)cc3)n2n1	-3.3	-0.5	-3.2	9.6	i
SMILES	C2C12 statin	HIF act	AI-2 QS mod	PGC1a acetyl inh	Rce1 inhib
c1cc2cc(-c3c(-c4ccc5c(c4)OCO5)noc3-c3ccsc3)ccc2[nH]1	125.6*	4.3	-0.5	-5.6	i
C[C@H]1CN([C@@H](C)CO)C(=O)c2cc(N(C)C)ccc2O[C@H]1CN(C)C	-13.2	.	.	7.5	.
Cc1ccc(/C=N/Nc2cn[nH]c(=O)n2)o1	.	0.0	0.5	.	i
O=C(Nc1ccc2c(c1)OCO2)N[C@H]1CC[C@H](CCNC(=O)C2CC2)O[C@H]1CO	3.0	.	.	-22.0	.
Cn1cnc(Sc2ncnc3nc[nH]c23)c1[N+](=O)[O-]	-0.2	1.3	-31.9	-12.1	i
Cc1ccc2[nH]c(C(=O)N/N=C/c3ccccc3O)c(C)c2c1	-10.7	168.9*	-0.2	.	i
CCC(=O)NC(c1ccc(C)cc1)c1ccc2cccnc2c1O (configuration not stated)	-25.6	97.5*	-12.6	14.3	i
Cc1ccc(NC(=O)CCN2C(=O)CSC2=O)cc1	3.6	-0.4	5.3	.	i
Cc1ccc(S(=O)(=O)N(C)C[C@H]2Oc3c(NC(=O)Nc4c(C)noc4C)cccc3C(=O)N([C@@H](C)CO)C[C@H]2C)cc1	2.2	.	.	-1.1	.
O=c1c2ccccc2nc(COc2ccccc2)n1/N=C/c1c[nH]c2ccccc12	.	0.3	7.6	.	i
CCCCNC(=O)c1cc(-c2ccc(F)cc2)on1	.	40.5*	39.1	-5.2	i
CCC(=O)N[C@H]1C=C[C@H](CC(=O)NCc2ccc(OC)cc2)O[C@@H]1CO	0.8	.	.	-13.0	.
Cc1ccc(NC(=O)N2CCN(c3ccccn3)CC2)cc1	92.1*	0.5	6.2	12.0	i
COc1ccc(N2CCN(C(c3cc4cc(C)ccc4[nH]c3=O)c3nnnn3Cc3ccccc3)CC2)cc1 (configuration not stated)	75.0*	-0.1	14.8	-0.6	i
COc1ccc(C(=O)NNC(=S)NC(=O)c2ccco2)cc1	-5.9	0.7	-149.5*	17.6	i
CCNC(=O)[C@@H]1[C@@H](CO)[C@@H]2Cn3c(cccc3=O)[C@@H]2N1Cc1ccccc1Cl	-7.4	.	.	.	.
COCCn1c(SC(C)C(=O)Nc2ncc(Cl)cc2Cl)nc2ccccc21 (configuration not stated)	.	-0.1	11.7	43.6*	i
O=C1CN(S(=O)(=O)c2ccccc2)C[C@@H]2[C@H](c3ccc(C4=CCCC4)cc3)[C@@H](CO)N12	.	.	.	-11.5	.
COc1ccc(-c2csc(NNC3=NCCCCC3)n2)cc1	.	205.3*	7.4	.	.
CCC(=O)NC(c1cc(Cl)c2cccnc2c1O)C(C)C (configuration not stated)	-16.0	.	.	12.8	.
CCc1nnc(NC(=O)C(NC(=O)c2ccccc2Cl)C(C)C)s1 (configuration not stated)	.	0.0	-7.8	0.5	i
O=C(C[C@H]1C=C[C@@H](NC(=O)c2ccccc2)[C@@H](CO)O1)NCc1ccc(Oc2ccccc2)cc1	.	.	.	-7.4	.
O=C(CCn1cccc1)NC1CCCc2ccccc21 (configuration not stated)	152.4*	0.0	-1.5	-0.3	i
O=C(Nn1cnc2ccccc2c1=O)c1ccccc1Cl	43.4	0.8	-3.8	-29.2	i

Assay outcomes: PubChem, Broad Institute
